Test results from the supplement of paper PMC10849652.
About 7,900 targets were measured; listed, in parts, are those with a hit and a random draw of the rest. About 0.6% of all pairs of compound and target were hits. A number with no mark means an inactive call.

Tests used:
Assay in all cases: log2 fold change, soluble protein after heating vs DMSO (PISA); higher = thermal stabilisation; K562 cells, 10 uM, 30 min; active = over 0.2 and 3.5 SD of the protein, either way, in both replicates (recomputed)
[1] = compound: CC1=C(C=C(C=C1)NC(=O)C2=CC(=CC=C2)C(C)(C)C#N)NC3=CC4=C(C=C3)N=CN(C4=O)C
How it was run: (§1)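 Thermal stability values are relative to control samples and come from duplicates. They are expressed as log2 fold changes. For measurement, K562 cells (2×10^6 cells/mL) received 10 μM compound for 30 min, and aliquots were heated for 3 min over 48°C-58°C, pooled, and extracted at 4°C in PBS with 0.5% NP-40. Soluble protein, the supernatant after 21,000xg for 90 min, was quantified by TMTpro 16plex LC-MS/MS with equalised channel sums.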

[2] = compound: CC1=C(C=C(C=C1)NC(=O)C2=CC(=CC=C2)N(C)C)NC(=O)C3=CC=C(C=C3)O
How it was run: as §1

[3] = compound: CC1=CC=C(C=C1)SC2=C3C=C(SC3=CN=C2)C(=O)N
How it was run: as §1

[4] = compound: CC1=NC(=CC=C1)C2=C(N=C(N2)C(C)(C)C)C3=CC4=NC=CN=C4C=C3
How it was run: as §1

Nexturastat A = compound: CCCCN(Cc1ccc(C(=O)NO)cc1)C(=O)Nc1ccccc1 [Nexturastat A]
How it was run: as §1

vemurafenib = compound: CCCS(=O)(=O)Nc1ccc(F)c(C(=O)c2c[nH]c3ncc(-c4ccc(Cl)cc4)cc23)c1F [vemurafenib]
How it was run: as §1

[5] = compound: CCCS(=O)(=O)Nc1ccc(F)c(C(=O)c2c[nH]c3ncc(Cl)cc23)c1F
How it was run: as §1

[6] = compound: CCCc1cc(C)[nH]c(=O)c1CNC(=O)c1cc(-c2ccnc(N3CCN(C)CC3)c2)cc2c1cnn2C(C)C
How it was run: as §1

givinostat = compound: CCN(CC)Cc1ccc2cc(COC(=O)Nc3ccc(C(=O)NO)cc3)ccc2c1 [givinostat]
How it was run: as §1

barasertib = compound: CCN(CCCOc1ccc2c(Nc3cc(CC(=O)Nc4cccc(F)c4)[nH]n3)ncnc2c1)CCOP(=O)(O)O [barasertib]
How it was run: as §1

[7] = compound: CC[C@@H]1C(=O)N(C)c2cnc(Nc3ccc(C(=O)NC4CCN(C)CC4)cc3OC)nc2N1C1CCCC1
How it was run: as §1

volasertib = compound: CC[C@@H]1C(=O)N(C)c2cnc(Nc3ccc(C(=O)N[C@H]4CC[C@H](N5CCN(CC6CC6)CC5)CC4)cc3OC)nc2N1C(C)C [volasertib]
How it was run: as §1

[8] = compound: CC[C@H](C)N1C=C(C2=C(C=C(C=C21)C3=CN=C(C=C3)N4CCNCC4)C(=O)NCC5=C(C=C(NC5=O)C)C)C
How it was run: as §1

epoxomicin = compound: CC[C@H](C)[C@@H](C(=O)N[C@@H]([C@@H](C)O)C(=O)N[C@@H](CC(C)C)C(=O)[C@]1(CO1)C)NC(=O)[C@H]([C@@H](C)CC)N(C)C(=O)C [epoxomicin]
How it was run: as §1

[9] = compound: CCn1c(C(=O)N(C2CC2)C2CC2)cc2c3c(ncn3C)c(Nc3cc(C)n(C)n3)nc21
How it was run: as §1

[10] = compound: CCn1cc(-c2ccnc3[nH]c(-c4cccc(CN(C)C)c4)cc23)c(-c2ccc(NC(=O)N(C)C)cc2)n1
How it was run: as §1

[11] = compound: CN(C)CC(=O)Nc1ccc2[nH]c(=O)c3ccccc3c2c1
How it was run: as §1

rosiglitazone = compound: CN(CCOC1=CC=C(C=C1)C[C@H]2C(=O)NC(=O)S2)C3=CC=CC=N3 (racemic) [rosiglitazone]
How it was run: as §1

[12] = compound: CN1C2=C(C3=C1C(=O)N(N=C3)CC4=CC(=CC=C4)N)SC(=C2)S(=O)C
How it was run: as §1

[13] = compound: CN1CCC(CNc2ccc3ncc(-c4cccc(OC(F)(F)F)c4)n3n2)CC1
How it was run: as §1

UniProt Q96KB5, sequence (Q96KB5 whole entry, looked up): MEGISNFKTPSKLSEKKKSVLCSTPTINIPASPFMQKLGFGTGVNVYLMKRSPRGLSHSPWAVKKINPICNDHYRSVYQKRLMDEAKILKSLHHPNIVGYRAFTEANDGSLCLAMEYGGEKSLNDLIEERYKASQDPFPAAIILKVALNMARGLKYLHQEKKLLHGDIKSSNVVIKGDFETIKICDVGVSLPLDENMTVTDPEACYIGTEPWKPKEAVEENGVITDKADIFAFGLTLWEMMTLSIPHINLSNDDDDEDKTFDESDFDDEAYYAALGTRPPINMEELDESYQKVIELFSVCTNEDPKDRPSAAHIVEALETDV
UniProt Q13362, sequence (Q13362 whole entry, looked up): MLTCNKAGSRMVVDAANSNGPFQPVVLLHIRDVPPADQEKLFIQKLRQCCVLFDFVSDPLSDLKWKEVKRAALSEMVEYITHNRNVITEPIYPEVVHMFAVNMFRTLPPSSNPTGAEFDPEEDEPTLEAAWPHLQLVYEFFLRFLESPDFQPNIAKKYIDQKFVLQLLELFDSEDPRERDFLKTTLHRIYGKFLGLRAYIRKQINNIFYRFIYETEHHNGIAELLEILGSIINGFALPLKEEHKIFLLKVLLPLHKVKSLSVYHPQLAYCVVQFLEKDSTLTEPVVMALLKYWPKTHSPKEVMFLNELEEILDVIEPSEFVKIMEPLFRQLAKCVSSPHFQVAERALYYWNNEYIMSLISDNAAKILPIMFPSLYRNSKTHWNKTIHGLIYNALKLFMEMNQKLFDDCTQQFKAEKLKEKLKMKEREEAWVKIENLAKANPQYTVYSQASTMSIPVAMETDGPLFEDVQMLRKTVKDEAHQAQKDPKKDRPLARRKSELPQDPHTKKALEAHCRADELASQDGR
UniProt Q86T03, sequence (Q86T03 whole entry, looked up): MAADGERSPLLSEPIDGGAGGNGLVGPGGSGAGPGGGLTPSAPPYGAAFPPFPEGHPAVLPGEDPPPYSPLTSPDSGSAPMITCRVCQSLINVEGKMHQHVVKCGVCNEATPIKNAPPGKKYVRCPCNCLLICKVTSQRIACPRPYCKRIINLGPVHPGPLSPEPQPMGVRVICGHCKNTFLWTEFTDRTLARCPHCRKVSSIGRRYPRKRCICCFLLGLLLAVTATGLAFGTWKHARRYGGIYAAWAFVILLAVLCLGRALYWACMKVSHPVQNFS
UniProt Q16401, sequence (Q16401 whole entry, looked up): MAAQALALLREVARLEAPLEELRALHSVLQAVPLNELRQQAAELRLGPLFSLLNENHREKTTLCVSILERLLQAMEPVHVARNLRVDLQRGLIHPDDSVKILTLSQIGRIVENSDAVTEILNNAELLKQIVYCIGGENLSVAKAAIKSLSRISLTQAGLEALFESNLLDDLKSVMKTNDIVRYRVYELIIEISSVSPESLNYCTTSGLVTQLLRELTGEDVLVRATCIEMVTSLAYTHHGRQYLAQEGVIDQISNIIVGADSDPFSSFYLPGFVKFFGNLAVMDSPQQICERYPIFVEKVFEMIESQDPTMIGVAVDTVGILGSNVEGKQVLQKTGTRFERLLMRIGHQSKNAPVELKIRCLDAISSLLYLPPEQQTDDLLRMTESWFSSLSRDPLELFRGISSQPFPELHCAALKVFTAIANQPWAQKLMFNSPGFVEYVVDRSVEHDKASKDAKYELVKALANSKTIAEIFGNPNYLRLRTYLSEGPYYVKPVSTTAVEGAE
UniProt Q6WKZ4, sequence (Q6WKZ4 whole entry, looked up): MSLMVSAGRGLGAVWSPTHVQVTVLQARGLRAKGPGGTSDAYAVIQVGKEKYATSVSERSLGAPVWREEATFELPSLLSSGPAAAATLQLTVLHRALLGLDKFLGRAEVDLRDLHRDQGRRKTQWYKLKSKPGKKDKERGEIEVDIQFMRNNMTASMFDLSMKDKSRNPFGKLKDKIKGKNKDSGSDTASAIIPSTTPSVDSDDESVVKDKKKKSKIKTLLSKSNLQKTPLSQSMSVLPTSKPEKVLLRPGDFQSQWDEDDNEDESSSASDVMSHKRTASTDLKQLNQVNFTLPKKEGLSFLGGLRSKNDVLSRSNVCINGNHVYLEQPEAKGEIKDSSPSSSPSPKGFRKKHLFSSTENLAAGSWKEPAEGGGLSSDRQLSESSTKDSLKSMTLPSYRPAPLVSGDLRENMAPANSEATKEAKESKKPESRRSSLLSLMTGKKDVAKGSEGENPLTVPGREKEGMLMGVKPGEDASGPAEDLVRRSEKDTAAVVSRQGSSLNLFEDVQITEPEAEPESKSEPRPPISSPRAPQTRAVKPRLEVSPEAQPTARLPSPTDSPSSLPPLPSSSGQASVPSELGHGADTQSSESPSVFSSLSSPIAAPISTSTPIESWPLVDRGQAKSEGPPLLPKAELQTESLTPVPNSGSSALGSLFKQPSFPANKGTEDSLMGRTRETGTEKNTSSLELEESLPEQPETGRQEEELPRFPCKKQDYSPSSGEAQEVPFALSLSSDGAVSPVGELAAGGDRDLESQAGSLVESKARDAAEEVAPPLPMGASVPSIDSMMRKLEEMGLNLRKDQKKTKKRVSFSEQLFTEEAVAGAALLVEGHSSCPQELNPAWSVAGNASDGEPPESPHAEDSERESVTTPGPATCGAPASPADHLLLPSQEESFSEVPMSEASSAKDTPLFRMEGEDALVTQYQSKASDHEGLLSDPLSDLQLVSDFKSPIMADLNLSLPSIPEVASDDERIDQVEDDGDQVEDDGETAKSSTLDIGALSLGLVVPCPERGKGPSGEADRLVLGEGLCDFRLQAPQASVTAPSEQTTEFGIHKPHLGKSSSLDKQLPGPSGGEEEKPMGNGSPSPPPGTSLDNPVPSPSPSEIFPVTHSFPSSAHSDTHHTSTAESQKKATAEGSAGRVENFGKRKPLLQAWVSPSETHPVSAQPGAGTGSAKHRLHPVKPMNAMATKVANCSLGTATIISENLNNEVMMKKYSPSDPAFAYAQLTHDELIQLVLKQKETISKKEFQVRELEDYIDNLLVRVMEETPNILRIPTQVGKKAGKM
UniProt Q00577, sequence (Q00577 whole entry, looked up): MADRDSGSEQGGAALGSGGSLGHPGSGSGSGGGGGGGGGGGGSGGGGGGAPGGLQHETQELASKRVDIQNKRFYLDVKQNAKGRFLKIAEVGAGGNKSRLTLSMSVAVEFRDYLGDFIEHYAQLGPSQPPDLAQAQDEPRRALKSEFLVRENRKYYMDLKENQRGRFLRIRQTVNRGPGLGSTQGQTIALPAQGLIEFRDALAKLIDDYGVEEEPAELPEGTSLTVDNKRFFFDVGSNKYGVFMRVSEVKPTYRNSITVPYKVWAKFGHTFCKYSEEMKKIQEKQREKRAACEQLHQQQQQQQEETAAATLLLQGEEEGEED
UniProt Q969N2, sequence (Q969N2 whole entry, looked up): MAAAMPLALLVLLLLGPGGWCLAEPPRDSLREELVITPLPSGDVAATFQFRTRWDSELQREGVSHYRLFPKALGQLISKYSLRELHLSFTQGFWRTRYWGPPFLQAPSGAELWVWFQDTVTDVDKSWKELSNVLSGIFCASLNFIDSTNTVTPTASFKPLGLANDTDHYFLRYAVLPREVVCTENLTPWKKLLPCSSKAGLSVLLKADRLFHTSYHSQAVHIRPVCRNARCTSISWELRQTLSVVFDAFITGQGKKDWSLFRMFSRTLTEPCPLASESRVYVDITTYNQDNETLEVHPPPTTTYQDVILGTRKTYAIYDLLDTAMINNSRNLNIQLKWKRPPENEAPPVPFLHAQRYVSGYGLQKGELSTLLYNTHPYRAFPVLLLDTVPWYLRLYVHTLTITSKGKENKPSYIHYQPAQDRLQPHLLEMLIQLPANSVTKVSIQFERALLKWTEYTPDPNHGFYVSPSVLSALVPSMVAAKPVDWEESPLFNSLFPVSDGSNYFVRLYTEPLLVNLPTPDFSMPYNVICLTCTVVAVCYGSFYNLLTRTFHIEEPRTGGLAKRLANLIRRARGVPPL
UniProt Q8NHP8, sequence (Q8NHP8 whole entry, looked up): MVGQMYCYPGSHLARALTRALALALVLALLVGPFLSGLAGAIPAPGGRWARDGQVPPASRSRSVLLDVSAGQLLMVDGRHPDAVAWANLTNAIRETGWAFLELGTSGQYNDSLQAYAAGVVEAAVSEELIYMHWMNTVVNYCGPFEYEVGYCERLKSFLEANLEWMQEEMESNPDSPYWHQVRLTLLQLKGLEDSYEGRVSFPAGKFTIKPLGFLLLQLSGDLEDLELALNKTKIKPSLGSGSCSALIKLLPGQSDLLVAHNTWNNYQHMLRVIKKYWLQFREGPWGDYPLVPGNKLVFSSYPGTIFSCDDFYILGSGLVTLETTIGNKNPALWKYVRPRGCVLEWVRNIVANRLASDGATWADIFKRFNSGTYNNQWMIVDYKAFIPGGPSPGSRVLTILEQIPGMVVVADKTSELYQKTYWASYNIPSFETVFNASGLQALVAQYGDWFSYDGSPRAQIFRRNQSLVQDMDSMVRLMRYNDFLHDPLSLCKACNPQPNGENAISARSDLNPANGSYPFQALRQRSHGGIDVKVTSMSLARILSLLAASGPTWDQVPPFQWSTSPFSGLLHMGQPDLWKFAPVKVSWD
UniProt Q7Z7A4, sequence (Q7Z7A4 whole entry, looked up): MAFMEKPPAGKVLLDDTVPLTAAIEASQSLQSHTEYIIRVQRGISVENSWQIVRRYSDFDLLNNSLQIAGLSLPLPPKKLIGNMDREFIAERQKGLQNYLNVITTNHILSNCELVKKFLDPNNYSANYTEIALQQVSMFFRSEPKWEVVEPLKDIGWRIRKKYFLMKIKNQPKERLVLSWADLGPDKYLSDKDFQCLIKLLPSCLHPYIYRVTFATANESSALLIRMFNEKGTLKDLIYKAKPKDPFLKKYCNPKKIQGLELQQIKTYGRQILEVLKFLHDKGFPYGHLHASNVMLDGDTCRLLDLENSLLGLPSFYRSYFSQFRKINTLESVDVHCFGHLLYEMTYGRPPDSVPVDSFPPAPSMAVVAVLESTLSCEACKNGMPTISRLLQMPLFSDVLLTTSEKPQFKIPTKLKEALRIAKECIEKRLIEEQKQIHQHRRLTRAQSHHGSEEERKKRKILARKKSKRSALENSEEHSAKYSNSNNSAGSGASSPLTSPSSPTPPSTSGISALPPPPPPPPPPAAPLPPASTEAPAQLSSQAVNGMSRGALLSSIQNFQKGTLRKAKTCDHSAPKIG

Target | log2 fold change [1] | log2 fold change [2] | log2 fold change [3] | log2 fold change [4] | log2 fold change (Nexturastat A) | log2 fold change (vemurafenib) | log2 fold change [5] | log2 fold change [6] | log2 fold change (givinostat) | log2 fold change (barasertib) | log2 fold change [7] | log2 fold change (volasertib) | log2 fold change [8] | log2 fold change (epoxomicin) | log2 fold change [9] | log2 fold change [10] | log2 fold change [11] | log2 fold change (rosiglitazone) | log2 fold change [12] | log2 fold change [13]
PPP2R5C isoform 5 (UniProt Q13362) | 0.001 | -0.045 | 0.012 | 0.052 | -0.171 | 0.066 | 0.038 | 0.032 | 0.059 | 0.018 | -0.12 | -0.429 (active) | 0.019 | 0.06 | -0.086 | -0.009 | -0.023 | 0.021 | -0.027 | -0.203
PLD3 (UniProt Q8IV08) | 0.002 | 0.012 | 0.034 | 0.018 | -0.081 | -0.007 | 0.019 | -0.028 | -0.072 | -0.013 | -0.369 (active) | -0.437 (active) | -0.038 | 0.041 | 0.052 | 0.035 | 0.014 | -0.007 | -0.027 | -0.488 (active)
PSMD5 (UniProt Q16401) | -0.009 | -0.001 | 0.023 | 0.027 | -0.01 | 0.015 | 0.047 | 0.003 | -0.007 | 0.027 | -0.112 | -0.225 (active) | 0.013 | 0.027 | 0 | -0.026 | -0.011 | 0.012 | -0.043 | -0.038
RAB11FIP1 (UniProt Q6WKZ4) | -0.009 | 0.001 | 0.015 | -0.018 | 0.034 | 0.006 | 0.063 | 0.009 | 0.015 | 0.014 | -0.07 | -0.105 | 0.023 | 0.122 | 0.015 | -0.063 | 0.021 | 0.018 | -0.017 | -0.373 (active)
PRIM1 (UniProt P49642) | 0.02 | -0.083 | 0.061 | -0.004 | 0.162 | 0.042 | 0.1 | 0.074 | 0.031 | 0.056 | -0.097 | -0.249 | 0.093 | 0.088 | -0.072 | -0.018 | 0.117 | 0.048 | 0.052 | -0.12
PIP4P1 isoform 2 (UniProt Q86T03) | -0.018 | -0.001 | -0.019 | 0.039 | 0.035 | -0.198 | -0.063 | -0.002 | -0.037 | 0.001 | -0.058 | 0.112 | -0.003 | 0.008 | 0.009 | -0.074 | -0.012 | -0.016 | 0.076 | -0.262
PTGES3 (UniProt Q15185) | 0.039 | -0.073 | 0.044 | 0.078 | -0.046 | 0.032 | 0.111 | 0.034 | 0.026 | 0.064 | -0.21 | -0.504 (active) | 0.096 | 0.041 | 0 | -0.11 | 0.049 | 0.048 | -0.045 | -0.134
PIP4K2A (UniProt P48426) | -0.027 | -0.061 | 0.017 | -0.005 | -0.051 | -0.044 | 0.004 | -0.01 | -0.052 | 0.022 | 0.602 (active) | 0.768 (active) | -0.055 | 0.018 | -0.049 | -0.052 | -0.021 | -0.009 | 0.04 | 0.114
PIKFYVE (UniProt Q9Y2I7) | -0.012 | -0.02 | 0.005 | 0.006 | 0.004 | 0.091 | 0.109 | -0.001 | 0.054 | 0.013 | -0.182 | -0.499 (active) | 0.103 | -0.031 | -0.049 | -0.032 | 0.032 | 0.168 | -0.05 | -0.239
PIGT (UniProt Q969N2) | -0.001 | -0.005 | 0.02 | -0.016 | 0.031 | -0.008 | 0.009 | 0.027 | -0.033 | 0.004 | 0.02 | -0.118 | 0.035 | -0.011 | 0.019 | -0.046 | 0.013 | 0.014 | 0.015 | 0.081
PXK (UniProt Q7Z7A4) | 0.017 | -0.059 | -0.041 | 0.011 | -0.018 | 0.017 | 0.071 | -0.046 | 0.022 | 0.002 | -0.136 | -0.077 | 0.04 | 0.029 | 0.004 | -0.012 | 0.027 | 0.046 | -0.028 | -0.208
PURA (UniProt Q00577) | 0.032 | 0.032 | -0.101 | -0.121 | 0.112 | -0.111 | -0.143 | 0.144 | -0.008 | -0.091 | 0.355 | 0.418 | -0.087 | -0.197 | 0.036 | 0.26 | -0.095 | -0.18 | 0.327 | 0.441
PBK (UniProt Q96KB5) | 0.01 | -0.056 | 0.069 | -0.001 | 0.037 | 0.124 | 0.14 | 0.144 | 0.143 | 0.145 | -0.18 | -0.601 (active) | 0.121 | -0.005 | -0.086 | -0.026 | 0.091 | 0.092 | 0.053 | -0.187
PEX11B (UniProt O96011) | 0.06 | -0.039 | 0.321 | -0.008 | -0.076 | 0.08 | 0 | 0.029 | 0.008 | -0.002 | 0.071 | -0.018 | -0.038 | -0.013 | 0.006 | 0.04 | 0.064 | 0.007 | -0.085 | 0.239
PLBD2 (UniProt Q8NHP8) | -0.053 | 0.058 | 0.02 | -0.051 | -0.053 | -0.028 | 0.001 | -0.008 | 0.004 | -0.013 | -0.188 | -0.222 (active) | -0.034 | -0.015 | 0.024 | 0.029 | 0.008 | 0.009 | -0.029 | -0.21
